# Measurements: PubChem BioAssay AID743395 (Broad Institute, 2014)
# The whole screen tested about 1,200 compounds, of which about 480 (40%) were called active. How the calls were made is not given here. The set was probably picked from earlier hits. Not all results are given here. Measured potencies and affinities stand elsewhere.
# Test: HepG2 cell cytotoxicity, dose response, cytotoxicity control, CellTiter-Glo luminescence, cherry-pick, set 2 (AID 743395)
# Settings: HepG2 viability, CellTiter-Glo ATP luminescence, 72 h; series mostly up to 26 µM
row,SMILES,outcome
1,CN(Cc1c(F)cccc1Cl)C(=O)c1ccc(NC(=O)CC2SC(N3CCCCC3)=NC2=O)cc1 (configuration not stated),inactive
2,Cc1noc(NS(=O)(=O)c2ccc(N/C=C\C(=O)c3ccccc3)cc2)c1C,inactive
3,COc1cc(OC)cc(C(=O)NC(=S)Nc2ccc3oc(=O)ccc3c2)c1,inactive
4,O=C(c1[nH]ncc1-c1ccc(Cl)cc1)C1CO1 (configuration not stated),inactive
5,S=C(NCc1ccco1)NCC1CCCO1 (configuration not stated),inactive
6,Cc1cc2nnc(SCC(=O)NCc3ccco3)n2c2ccccc12,inactive
7,CCCCC1(C2CCCC2)NC(=O)NC1=O (configuration not stated),inactive
8,CNS(=O)(=O)c1cccc(C(=O)OCC(=O)c2cc(C)n(CC3CCCO3)c2C)c1 (configuration not stated),inactive
9,O=Cc1ccccc1OCc1ccc2c(c1)OCO2,inactive
10,CCOC1=C2[C@@H](CN(S(=O)(=O)c3ccc(C)cc3)[C@H]2c2ccc(Cl)cc2)[C@H]2C(=O)N(c3ccccc3)C(=O)[C@H]2C1,inactive
11,COc1cc(C(=O)c2cocc2C(=O)c2ccc3c(c2)OCO3)cc(OC)c1OC,inactive
12,COc1ccc(N(C)S(=O)(=O)c2cccc(C(=O)NCC3CCCCC3)c2)cc1,inactive
13,COCCNC(=O)C1CCCN(C(=O)c2ccc3sccc3c2)CC1 (configuration not stated),inactive
14,COc1ccc2c3c(n(C)c2c1)[C@H](CO)NCC31CCN(Cc2cc(-c3ccccc3)on2)CC1,inactive
15,COc1ccc2c3c([nH]c2c1)[C@H](CO)N(C(=O)Nc1ccc(F)cc1)CC31CCN(S(=O)(=O)c2ccccc2)CC1,inactive
16,CCCNC(=O)N1CC2(CN(CC3CCCCC3)C2)c2c(n(C)c3cc(OC)ccc23)[C@H]1CO,inactive
17,COc1ccc2c(c1)[nH]c1c(=O)n(/N=C/c3ccc(OC)c(CN4CCCC4)c3)cnc12,inactive
18,COCC(=O)N1C[C@@H]2[C@H](c3ccccc31)[C@H](CO)N2Cc1ccc(OC)cc1,inactive
19,Cc1sc(NC(=S)NC(=O)CCc2ccccc2)c(C(N)=O)c1C,inactive
20,COCCNC(=O)NC12CC3(C)CC(C)(CC(C)(C3)C1)C2,inactive
21,COc1ccccc1C(=O)Nc1onc(C)c1C#N,inactive
22,COc1cccc(CNC(=O)CSc2nc3ccc(C)cc3[nH]2)c1,inactive
23,COc1cccc(N2CCN(C(=O)c3ccc(CS(=O)c4ccc(Cl)cc4)o3)CC2)c1 (configuration not stated),inactive
24,CC(C)(C)c1csc(NC(=O)Cc2cccs2)n1,inactive
25,Cc1ccc(S(=O)(=O)N[C@H](C(=O)OCC(=O)NC(=O)C2CCCCC2)C(C)C)cc1,inactive
26,CN1CCN(C(=O)c2ccc(CN(c3ccccc3)S(=O)(=O)c3ccccc3)cc2)CC1,inactive
27,CC(C)c1ccc(NC(=O)CN2C(=O)NC3(CCCCCCC3)C2=O)cc1,inactive
